BoNT F protease – BoNT/F light chain protease inhibitors, primary screen, biochemical, flow cytometry, MLPCN library | Botulinum neurotoxin type F light chain protease (Clostridium botulinum) | Multiplex microsphere protease cleavage assay | inhibition, % at 10 µM | 360,000 compounds, 0.22% hits; in the data active = inhibition above about 35%, passing the limit was not always enough; inconclusive = no clear call, values can overlap the other calls; note: plate controls were buffer without enzyme for full effect and enzyme alone for no effect
Bead autofluor – flagged as autofluorescent in microsphere protease counterscreen | compound autofluorescence counterscreen, microsphere flow cytometry; hits give high values | fluorescence intensity (concentration not given with the values) | 360,000 compounds, 3.1% hits; in the data active = fluorescence intensity above about 16000; inconclusive = no clear call, values can overlap the other calls
Anthrax LF prot – Bacillus anthracis LF protease inhibitors, primary screen, biochemical, multiplex microsphere, MLPCN library | multiplex microsphere protease cleavage assay | inhibition, % at 10 µM | 360,000 compounds, 0.12% hits; note: plate controls were buffer without enzyme for full effect and enzyme alone for no effect
Target sequence (P15917 whole entry, looked up): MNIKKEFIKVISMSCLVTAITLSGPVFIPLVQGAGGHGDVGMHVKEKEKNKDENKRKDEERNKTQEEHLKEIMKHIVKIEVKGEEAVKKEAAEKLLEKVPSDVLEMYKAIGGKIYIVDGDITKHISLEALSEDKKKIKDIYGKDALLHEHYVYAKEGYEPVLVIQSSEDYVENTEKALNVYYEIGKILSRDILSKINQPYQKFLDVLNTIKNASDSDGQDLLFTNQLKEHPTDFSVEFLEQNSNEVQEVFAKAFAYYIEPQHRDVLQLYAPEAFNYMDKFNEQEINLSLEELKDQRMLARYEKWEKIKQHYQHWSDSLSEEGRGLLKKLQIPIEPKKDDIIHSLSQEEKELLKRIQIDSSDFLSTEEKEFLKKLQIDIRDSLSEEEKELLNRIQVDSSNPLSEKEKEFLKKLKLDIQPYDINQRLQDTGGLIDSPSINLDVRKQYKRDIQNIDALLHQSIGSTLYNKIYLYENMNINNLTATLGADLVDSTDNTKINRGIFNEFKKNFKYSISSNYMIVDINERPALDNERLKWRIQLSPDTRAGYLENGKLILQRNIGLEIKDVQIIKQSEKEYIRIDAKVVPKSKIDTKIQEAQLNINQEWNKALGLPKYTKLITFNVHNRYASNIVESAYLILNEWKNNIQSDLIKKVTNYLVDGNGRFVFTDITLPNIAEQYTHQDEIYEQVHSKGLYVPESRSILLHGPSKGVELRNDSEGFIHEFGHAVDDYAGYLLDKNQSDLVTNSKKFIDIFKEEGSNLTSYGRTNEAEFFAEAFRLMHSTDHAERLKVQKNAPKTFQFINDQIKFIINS
BoNT-A LC inh2 – BoNT/A light chain protease inhibitors, primary screen, biochemical, flow cytometry, MLPCN library; AID 588499, 2011; inhibition, % at 10 µM; Botulinum neurotoxin type A light chain protease (Clostridium botulinum A str. ATCC 3502); 360,000 compounds, 0.17% hits; multiplex microsphere protease substrate cleavage; note: plate controls were buffer without enzyme for full effect and enzyme alone for no effect
* marks the source's active call; other numbers are inactive results; ? = inconclusive. Shown are actives, neighbours in structure and some others; about 3.5% of the full set was active somewhere. Cut-off read from the data, not from the text of the source, unless noted: active = inhibition above about 30%; inconclusive = no clear call, values can overlap the other calls; inactive = below that.

SMILES	BoNT F protease	Bead autofluor	Anthrax LF prot	BoNT-A LC inh2
O=C1C=CC(O)C2(CO)OC12 (centres undefined)	2.4	4025	1.4	0.0
CCN(CC)C(=O)c1cccc(NC(=O)C2CCN(C(=O)c3cccs3)CC2)c1	-8.7	4074	-5.4	-0.2
COc1cc(CNCc2ccc(C)cc2)cc(OC)c1OC	?	3338	2.6	-7.0
CCCC(=O)Nc1nn(CCC)c2nc3ccccc3cc12	-4.4	21458*	-2.6	-1.3
FC(F)(F)c1ccc(Sc2nnc(-c3cccs3)n2CC2CCCO2)nc1 (centres undefined)	-3.6	3590	1.6	0.5
NC(=O)c1c(NC(=O)CCCC(=O)O)sc2c1CCCCCC2	1.5	2094	-1.7	-0.3
COCCNC(=O)COc1ccc(Br)cc1Cl	2.9	2459	-1.6	0.1
Cc1cccc(NC(=O)CCSc2ccccn2)c1	-25.6	2124	-0.3	-1.9
O=C(COc1ccc(S(=O)(=O)N2CCCCC2)cc1)NCc1cccnc1	4.2	22072*	-1.5	2.4
COc1ccc(-c2n[nH]c(C)c2-c2cnn(-c3ccccc3)c2)c(O)c1	-0.4	19850*	0.3	?
COc1cc(N2CCCC2)c(OC)cc1/C=C(/C#N)c1ccc(F)cc1	34.9*	7730	-5.9	1.1
CCC(C)Nc1c([N+](=O)[O-])cc(C)cc1[N+](=O)[O-] (centres undefined)	-6.9	24719*	-2.7	?
COc1ccc(Br)cc1CNCCSc1nnnn1C	-7.5	22723*	-0.9	0.4
Cc1cc(C(F)(F)F)nc(SCC(=O)Nc2ccccc2)n1	-4.5	22832*	-1.0	?
COCCn1c(CN2CCN(c3ccccc3)CC2)nc2c1c(=O)n(C)c(=O)n2C	12.5	3976	0.4	0.0
Cc1cc(C)n(-c2ccc(C(=O)OCC(=O)Nc3ccc(Cl)c(S(=O)(=O)N(C)C)c3)cc2)n1	-7.4	25627*	-1.9	?
COCC(=O)Nc1nc(-c2ccccc2)c(C)s1	-1.5	19856*	-0.8	-1.4
NC(c1csc(Nc2cnccn2)n1)c1ccccc1Cl (centres undefined)	-14.7	3002	-7.4	-0.9
CCOc1ccc(C(=S)NC2CCCCC2)cc1	2.0	20072*	-3.8	?
CCc1cccc(C)c1NC(=O)c1cccnc1	?	3027	31.2*	4.9
CC1(c2ccccn2)Nc2ccccc2-c2nc3ccccc3n21 (centres undefined)	-3.9	22286*	-3.0	-1.2
CCCn1nc(NC(=O)c2cccs2)c2cc3ccccc3nc21	-2.5	23719*	-0.4	-1.4
CCN(C[C@H]1N[C@@](Cc2ccccc2)(C(=O)OC)[C@H]2C(=O)N(C)C(=O)[C@@H]12)S(=O)(=O)c1ccc(-c2ccccc2)cc1	2.4	3327	-6.1	-0.4
COCCCNc1nc2c(c(=O)n(Cc3ccc(Cl)cc3)c(=O)n2C)n1C	8.0	3546	11.8	-2.8
Cc1ccc(CSCc2nc3ccccc3[nH]2)cc1	-4.2	3450	-3.1	-0.1
SMILES	BoNT F protease	Bead autofluor	Anthrax LF prot	BoNT-A LC inh2
COc1ccc(N2C3=[N+](CCCC3)CC2(C)O)cc1 (centres undefined)	-4.3	16662*	-4.2	-2.7
CCOc1ccccc1-n1c(SCC(N)=O)nnc1-c1ccccc1	-4.0	16659*	0.8	?
CCC(C)NC(=O)c1cc(-c2ccc3c(c2)OCO3)on1 (centres undefined)	-10.7	3601	0.1	0.1
COC(=O)CCCn1cc(CN2CC(N3CCN(Cc4ccccc4F)CC3)CS2(=O)=O)nn1 (centres undefined)	3.4	5628	-2.7	-0.3
CC(=O)c1cccc(NC(=O)c2oc(C)nc2C)c1	-4.3	24179*	1.7	-1.4
Cc1ccc(NC(=O)CSCC(=O)Nc2cc(S(=O)(=O)N3CCOCC3)ccc2OC(C)C)cc1	-10.4	2901	-7.0	-0.1
COc1ccc(CNC(=O)COc2ccc(S(=O)(=O)N3CCCCC3)cc2)cc1	4.3	6277	-2.6	-3.2
COc1ccc(C2C(=O)N(C3CCCCC3)CC(=O)N2CC2COc3ccccc3O2)cc1 (centres undefined)	6.8	21276*	-1.8	4.8
Cc1ccc(C2C(=O)N(C3CCCC3)CC(=O)N2CC2COc3ccccc3O2)cc1 (centres undefined)	9.1	19758*	-5.6	8.6
COc1ccc(Cc2nnc(NC(=O)C3CCN(C(=O)c4ccco4)CC3)s2)cc1	-6.9	3881	6.9	-0.5
Cn1c(-c2cccc(Br)c2)cnc1NCc1cccnc1	-3.6	23394*	-2.1	-2.1
CC(=O)Nc1ccc(S(=O)(=O)NCc2ccc3[nH]c(C)cc3c2)cc1	-87.9	3018	-39.2	52.6*
COc1ccc(S(=O)(=O)N(C)C[C@H]2Oc3c(cccc3N(C)C)C(=O)N([C@H](C)CO)C[C@@H]2C)cc1	-14.7	4159	-9.9	-1.1
CN(CC(=O)NCCc1ccc(S(N)(=O)=O)cc1)CC(=O)Nc1cccc(F)c1	?	?	3.9	2.6
Cc1cccn2c(=O)c3cc(C(=O)NC4CCCC4)c(=N)n(CCCN4CCOCC4)c3nc12	2.5	5760	-2.2	-0.6
CCc1cccc(NC(=O)CN2C(=O)NC3(CCCCCCC3)C2=O)c1	8.5	13579	-15.7	10.3
Cc1noc(C)c1COc1ccc(CC(=O)NCCc2ccccc2)cc1	8.4	8573	-5.3	0.4
Cn1nc(C(F)(F)F)c(/C=N/OC(=O)c2ccccc2Cl)c1SCc1ccc(Cl)cc1	-3.6	23366*	-3.5	0.8
Clc1ccc(-c2nnc3sc(-c4ccc(Br)o4)nn23)cc1	-11.4	2967	-1.3	-0.4
Cc1nc2ccccc2cc1C(=O)N/N=C/c1cccs1	37.6*	2060	1.4	3.3
Cc1cc(=O)oc(C)c1C(=O)NCCC(C)C	1.2	22899*	0.5	2.2
CC1(C)CC(C#N)(N2CCOCC2)CCO1 (centres undefined)	1.5	19964*	0.9	?
CN1C(=O)NC(NC(=O)c2cccs2)(C(F)(F)F)C1=O (centres undefined)	2.8	9064	6.3	0.8
CN(C)CCOC(C1CCCCC1)C1CCCCC1	-4.0	24587*	-6.4	-2.6
CCc1ccc(C2C3=C(CC(C)(C)CC3=O)Nc3c2c(=O)[nH]c2nc(C)nn32)cc1 (centres undefined)	-8.3	21959*	-1.3	?
Cc1cnc(C(=O)Nc2ccc(F)cc2)cn1	6.0	21955*	2.5	3.1
Cc1ccc(Sc2ccc(/C=N/O)cc2[N+](=O)[O-])cc1	2.1	2383	-2.6	0.2
C#CCNC(=O)c1csc([C@@H]2O[C@H](CO)[C@@H](O)[C@H]2O)n1	1.4	2843	-2.3	-0.5

Source: PubChem BioAssay
